These results are taken from PubChem BioAssay AID651871 (Sanford-Burnham Center for Chemical Genomics, 2012).

Where “and” joins values, the source holds several entries; their conditions need not be identical. Identical values can stand only once.

This experiment concerns H9c2. Put plainly: cardiomyocyte survival under oxidative or metabolic stress – cell-based, panel, H9c2 and HL-1, ATP luminescence, set 2, SAR follow-up (AID 651871).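 Also: cells exposed to stressor for 2 h before ATP readout; reference of the scale not given here.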 To be noted: H9c2/HL-1 cardiomyocytes, 2-deoxyglucose stress, with 2-deoxyglucose; run 5, at 79 µM (top of the series).
In the case of `COc1ccc2c(c1OC)C(=O)N1c3ccccc3C(=O)N(Cc3cccc(Cl)c3Cl)C21` (stereo not drawn), the activity (protection/inhibition) is 88% and 69.1% and -5.13%.
For the compound `CCOC(=O)c1cccc(NC(=O)CNC(=O)c2cc(-c3cc(OC)c(OC)c(OC)c3)nc3ccccc23)c1`, the activity (protection/inhibition) worked out at 97.3%.
Regarding `COc1ccc2nc(-c3cc(OC)c(OC)c(OC)c3)cc(C(=O)NCC(=O)Nc3ccc(C(C)=O)cc3)c2c1`, the activity (protection/inhibition) stood at 70.9%.
